# G9a block = G9a (human) methyltransferase inhibition; Q96KQ7; G9a H3K9 monomethylation, AlphaScreen, 2 h; Potency, µM (titrated, usually from 102 µM), without a hit: at the top dose activity, negative = inhibition, most hits filed as inhibitors; hit rate 8.8% among 350,000; further: potency means the concentration at half of the fitted maximal effect; nearly all actives have a fitted effect of over 75% in size
# Target sequence (Q96KQ7 913-1193 limits assumed): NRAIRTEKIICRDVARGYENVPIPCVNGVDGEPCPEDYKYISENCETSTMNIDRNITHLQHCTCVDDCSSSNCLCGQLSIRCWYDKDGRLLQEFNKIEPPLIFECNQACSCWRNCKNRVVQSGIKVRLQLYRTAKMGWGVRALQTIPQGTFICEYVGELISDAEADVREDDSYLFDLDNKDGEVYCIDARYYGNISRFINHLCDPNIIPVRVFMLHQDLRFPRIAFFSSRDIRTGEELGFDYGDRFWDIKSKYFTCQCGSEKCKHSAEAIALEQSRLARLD
#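 Step 1: enzyme (final 20 nM) with compound, 15 min RT. Step 2: substrate peptide 500 nM and SAM 20 uM, 2 h RT. Step 3: anti-H3K9me1 antibody and AlphaScreen beads, 10 min, then plate read.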
# Sfp inh = Sfp phosphopantetheinyl transferase inhibition | Q9F4F7 | Biochemical Sfp PPTase activity, qHTS | Potency, µM, for inactives: largest response in the series, negative = inhibition, usual class: inhibitors | hit rate 3.5% among 310,000 | AID 1490;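 further: the enzyme is Sfp with the accession as filed and its product quenches rhodamine fluorescence; potency means the concentration at half of the fitted maximal effect; 0% = enzyme reaction without inhibitor and -100% = no enzyme wells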
#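 Step 1, compound plus 15 nM Sfp-PPTase, 15 min, room temperature. Step 2, add rhodamine-CoA (5 uM) and BHQ-2-YbbR (12.5 uM). Step 3, read 525/598 nm fluorescence at 0 and 30 min.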
# Mm-Cpn inhibitor = blocks the Methanococcus maripaludis chaperonin Mm-Cpn. purified Mm-Cpn ATPase, ADP Transcreener TR-FRET. Potency, µM (doses to about 76.9 µM), without a hit: at the highest dose activity, negative = inhibition, most hits filed as inhibitors. hit rate 0.031% among 330,000. AID 504842; further: potency means the concentration at half of the fitted maximal effect; nearly all actives have a fitted effect of over 80% in size
#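 Inhibition of chaperonin ATP hydrolysis is measured as reduced ADP production, detected by competitive TR-FRET in which signal falls with ADP. Final enzyme 25 nM and ATP 10 uM, reacted 30 min at 37°C.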
# PLK1 PBD inh = inhibitors of human PLK1 polo-box domain binding; Potency, µM, without a hit: max response, negative = inhibition, usual class: inhibitors; Plk1 PBD binding of FITC phosphopeptide, fluorescence polarization; hit rate 2.8% among 360,000; P53350; further: potency means the concentration at half of the fitted maximal effect; series mostly up to about 57 µM; nearly all actives have a fitted effect of over 65% in size
# VDR inh = blocks the human vitamin D receptor; P11473; VDR-SRC2-3 peptide fluorescence polarization, 2 h; Potency, µM, for inactives: max response, negative = inhibition, actives largely listed as inhibitors; hit rate 0.93% among 400,000; AID 504847; further: potency means the concentration at half of the fitted maximal effect
#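 Fluorescence polarization assay measuring small-molecule disruption of VDR binding to the coregulator peptide SRC2-3. Compounds were pin-transferred (23 nl) into the reagent mix and incubated 2 h at room temperature before reading.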
# CCT chaperon mod = modulators of cytosolic chaperonin (CCT/TRiC) activity | activity change, % (concentration not given with the values), hits read low | purified chaperonin ATPase assay, HTRF ADP detection, 30 min | AID 651819 | hit rate 0.3% among 360,000; in the data active means activity change below about -30%
#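 Nucleotide hydrolysis assay: TRiC at 20–40 nM final (set by batch activity) with 10 uM ATP, 30 min at 37 °C, in presence of 76 uM compound. Detection by competitive ADP HTRF, 30 min ambient.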
# An asterisk follows results filed as active; ? = inconclusive; . = not tested or not shown; ! = a repeat was not active; [ ] = remark or other dose. A selection: hits, their analogues and other compounds. The true share with any hit is near 10%. Unless noted, the call rests on the fitted dose curve; in most records, active means well fitted curve in the direction sought with a large enough effect; inconclusive means small, poorly fitted or top-dose-only effect, or another doubt; inactive means no such curve, though single readings can be large; an effect the other way counts as inactive or inconclusive. Unless noted, on the % scale 0 is the no-effect control and ±100 the full control effect.
SMILES,G9a block,Sfp inh,Mm-Cpn inhibitor,PLK1 PBD inh,VDR inh,CCT chaperon mod
CC[C@H]1C2CC3[C@@H]4N(C)c5ccccc5[C@]45C[C@@H](C2[C@H]5O)N3[C@@H]1O (some centres not stated),.,8.1%,.,.,.,.
O=C1CN=C(c2ccccc2)c2cc(Cl)ccc2N1Cc1ccc(Cl)cc1,-9.7%[59 µM],.,.,.,-3.1%,.
Nc1cncc(C(=O)O)c1,-21.8%,79.4µM*!,3.1%,-16.3%,-5.1%,-0.6
O=C1NC(=S)NC(=O)C1C1CCCCC1,?,79.4µM*,0.6%,-26.0%,?,-2.6
CCCn1c(C(C)C)n[nH]c1=S,35.5µM*,-0.4%,-0.5%,-18.9%,-5.0%,-1.9
Cc1cc(/C=C2\C(=O)NC(=O)N(Cc3ccco3)C2=O)c(C)n1-c1ccc(O)cc1,?,?,0.7%,-28.6%,29.8%,-2.0
CCCOCCN(C(=O)CCl)c1c(CC)cccc1CC,.,14.1%,.,.,11.4%,.
Oc1ccc2c3c1O[C@H]1c4oc5ccccc5c4C[C@]4(O)[C@H](C2)N(CC2CC2)CC[C@@]314,.,-0.8%,.,.,0.2%,.
CCCCCCCCc1[se]c2ccccc2c1[Se]c1ccccc1,-2.5%[59 µM],1.3%,.,.,0.8%,.
Cc1ccc2c(c1)=C/C(=C\c1c(O)[nH]c(=S)[nH]c1=O)C(=O)N=2,3.55µM*,7.08µM*,-1.7%,.,.,.
Cc1cnn(-c2cc(Oc3ccccc3)ncn2)c1,-48.9%,-16.1%,?,-7.7%,13.8%,-3.3
Cc1ncc2n1-c1ccc(Cl)cc1C(c1ccccc1F)=NC2O (configuration not stated),.,-9.1%,.,.,10.8%,.
O=[N+]([O-])c1ccc2c(c1)C(c1ccccc1)=NCCN2,?,2.7%,-2.2%,1.9%,3.2%,1.2
O=C(Nc1ccc2c(c1)OCCO2)c1cccn(Cc2cccc(F)c2)c1=O,7.2%[59 µM],.,.,.,0.7%,.
CCCCCn1c(NC(=O)c2ccco2)c(C(=O)OCC)c2nc3ccccc3nc21,50.1µM*,?,-5.2%,?,5.01µM*,-2.9
CCN(CCO)c1ccc(N=Cc2c(O)n(C)c(=S)[nH]c2=O)cc1,35.5µM*,39.8µM*,-4.8%,19.6%,-9.1%,1.8
COc1cc([C@H]2c3cc4c(cc3[C@@H](O)[C@@H]3COC(=O)[C@H]23)OCO4)cc(OC)c1OC,17.9%[21.5 µM],11.1%,.,.,-4.7%,.
COc1ccc(Cn2c(N)c(C(=O)NCc3ccco3)c3nc4ccccc4nc32)cc1OC,?,?,-5.2%,-17.0%,2.0%,2.2
CN1CCN(C(=O)COc2ccc(Oc3ccccc3)cc2)CC1,?,-2.0%,-4.5%,-17.5%,?,-3.6
O=C(CN1C(=O)CN=C(c2ccccc2)c2ccccc21)NCc1ccco1,?,9.5%,2.8%,-11.9%,-7.2%,0.5
CC[C@]12C=CCN3CCC4(c5cc(Br)c(OC)cc5N(C)C4[C@@](O)(C(=O)OC)[C@@H]1OC(C)=O)C32 (some centres not stated),35.5µM*,-19.2%,-8.0%,?,-12.6%,0.3
O=c1oc2ccccc2c(O)c1C(c1ccc([N+](=O)[O-])cc1)c1c(O)c2ccccc2oc1=O,39.8µM*,-91.3%,-2.2%,?,?,2.2
C=CCN1C(=O)NC(=O)/C(=C/c2ccc(OC)c(CSc3ccccn3)c2)C1=O,11.2µM*,56.2µM*,-1.9%,4.74µM*,70.8µM*,-4.0
Cc1cc(C)cc(NC(=O)CN2C(=O)CN=C(c3ccccc3)c3cc(Cl)ccc32)c1,?,.,.,.,9.9%,.
O=C1NC(=O)N(Cc2ccccc2)C(=O)/C1=C/c1cnc(-c2ccccc2)nc1,10µM*,56.2µM*,-1.4%,6.7µM*,25.1µM*,-3.2

# Screening data: PubChem BioAssay, National Center for Advancing Translational Sciences (NCATS)
